# Rows were chosen to be rich in hits. Some 27% of all compounds tested hit in one or more screens of this group.
# sEH inhibitor = blocks human soluble epoxide hydrolase activity; recombinant human sEH enzymatic activity assay; inhibition, % at 2 µM; 91,000 tested, 0.34% active; AID 707; in the data active means inhibition above about 80%
# Target sequence (P34913 whole entry, looked up): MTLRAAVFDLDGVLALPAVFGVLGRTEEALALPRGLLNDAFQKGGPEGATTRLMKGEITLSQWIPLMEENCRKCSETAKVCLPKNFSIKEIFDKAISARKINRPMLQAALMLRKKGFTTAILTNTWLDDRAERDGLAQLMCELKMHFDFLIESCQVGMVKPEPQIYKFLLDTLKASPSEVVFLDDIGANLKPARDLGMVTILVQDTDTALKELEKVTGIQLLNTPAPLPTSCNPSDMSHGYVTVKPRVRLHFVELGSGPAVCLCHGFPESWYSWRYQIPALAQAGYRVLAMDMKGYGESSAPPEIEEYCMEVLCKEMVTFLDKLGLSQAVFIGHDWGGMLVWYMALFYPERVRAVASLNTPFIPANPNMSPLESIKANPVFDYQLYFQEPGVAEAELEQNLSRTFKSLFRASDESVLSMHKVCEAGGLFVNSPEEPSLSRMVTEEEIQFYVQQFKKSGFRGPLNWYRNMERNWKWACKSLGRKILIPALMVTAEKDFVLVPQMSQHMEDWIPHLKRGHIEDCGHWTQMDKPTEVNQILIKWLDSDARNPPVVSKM
# sEH activator = increases human soluble epoxide hydrolase activity | P34913 | purified human sEH enzymatic activity, activator screen | activation, % at 2 µM | 91,000 tested, 0.04% active; in the data active means activation above about 37%
# CYP2C9 inhib = human CYP2C9 inhibition; CYP2C9 Supersomes, luciferin-H conversion, luminescence; inhibition, % at 5 µM; 96,000 tested, 20% active; AID 777;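 active means blocking of liver enzyme CYP2C9 beyond about 50% at 5 µM, limit read from the data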
# CYP2C19 act = activators of human cytochrome P450 2C19; recombinant CYP2C19, luciferin-H EGE luminescence; active compounds read high; 0 = fully inhibited enzyme, 1 = untreated enzyme; activation factor at 5 µM; 96,000 tested, under 10 active; AID 1025;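 active means activation factor of at least 2 at 5 µM in the primary screen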;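 further: 0 = wells with 2.5 mM tranylcypromine and 1 = vehicle-only wells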
# CYP2C9 activ = CYP2C9 (human) activation | recombinant CYP2C9, luciferin-H conversion, luminescence; active compounds read high; factor 1 = untreated enzyme, 0 = blocked | activation factor at 5 µM | 96,000 tested, 1.4% active;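 active means activation factor of 2 or more for CYP2C9 at a 5 µM dose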;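 further: 0 = sulfaphenazole-blocked wells and 1 = vehicle-only wells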
# CYP2C19 inhib = human CYP2C19 inhibition; P33261; 96,000 tested, 21% active; AID 778; CYP2C19 Supersomes, luciferin-H EGE luminescence, 30 min; inhibition, % at 5 µM;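 active means CYP2C19 inhibition above a set limit at 5 µM in the primary screen, cut at about 50% in these data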;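 further: plate controls were negative control wells for no effect and 2.5 mM tranylcypromine positive control for full effect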
# An asterisk follows results filed as active; · = no result given.
SMILES,sEH inhibitor,sEH activator,CYP2C9 inhib,CYP2C19 act,CYP2C9 activ,CYP2C19 inhib
O=C(Nc1ccccc1)c1nnsc1S(=O)c1ccc(Cl)cc1 (stereo unspecified),-9,8,64*,1.1,0.4,-6
Cc1cc(C(=O)CSc2nnc(-c3cccs3)n2Cc2ccccc2)c(C)n1C,0,0,43,0.6,0.6,42
O=C(COc1ccccc1Cl)N1CCN(c2ccc(F)cc2)CC1,10,-8,-29,0.2,1.3,82*
O=C(Nc1ccc(F)cc1)c1ccc(-n2ccnc2)nc1,-2,2,96*,0,0,100*
CCOc1cc(C(=O)Nc2cccc3ncccc23)cc(OCC)c1OCC,-7,8,16,0.9,0.8,11
CC(=O)c1cc(OC(=O)c2ccncc2)ccc1OC(=O)c1ccncc1,-5,4,65*,0.1,0.3,90*
Cc1ccc2c(C)[nH]c(=O)cc2c1,0,3,4,1,1,4
CCc1nnc(NC(=O)CSc2nnc(-c3ccccc3OC)n2-c2ccc(C)cc2)s1,0,-2,72*,0.2,0.3,77*
CN(CCc1ccccn1)S(=O)(=O)c1ccccc1F,7,-7,-33,0.4,1.3,64*
O=C(C1CCN(S(=O)(=O)c2cccc3cccnc23)CC1)N1CCN(c2ccccn2)CC1,·,·,48,0.9,0.5,7
COc1ccccc1-n1cnnc1SCC(=O)c1cc(C)n(Cc2cccs2)c1C,·,·,89*,0,0.1,98*
CCn1c(SCC(=O)Nc2ccc3c(c2)OCO3)nc2c1c(=O)n(C)c(=O)n2C,6,-4,37,0.8,0.6,15
O=C(CSc1nc2ccccc2n1-c1ccccc1)NCC1CCCO1 (stereo unspecified),12,-11,72*,0,0.3,96*
O=C(Nc1cccnc1)c1ccc(COc2cc(Cl)ccc2Cl)o1,12,-9,60*,0.3,0.4,74*
Cc1c(C(=O)/C=C/c2cccs2)oc2ccc(F)cc12,-7,6,19,0.7,0.8,30
COC(=O)CNC(=O)c1c(-c2ccccc2Cl)noc1C,5,-5,-5,0.9,1,11
CCOc1ccccc1NC(=O)CC1Nc2cc(C)c(C)cc2NC1=O (stereo unspecified),1,1,42,0.8,0.6,17
S=c1nc(-c2ccccc2Br)[nH][nH]1,14,-14,·,·,·,·
O=c1cc(-c2ccccc2)nc(SCc2ccccc2)[nH]1,-10,9,16,0.9,0.8,6
COCCNC(=O)CN(C(=O)CCC(=O)Nc1cc(C)on1)c1ccccc1C,-6,4,25,0.9,0.8,10
N#CCC(=O)N1CCCCCC1,7,-7,26,0.7,0.7,30
C=CCNC(=S)N/N=C/c1ccc(OCc2ccccc2Cl)cc1,2,1,17,1.1,0.8,-14
N#CC1=C(N)SC(N)=C(C#N)C1Cc1ccccc1,7,-5,34,0.5,0.7,46
Cc1cccc(N2CCCn3c2nc2c3c(=O)n(CCN3CCOCC3)c(=O)n2C)c1,-9,8,24,0.9,0.8,12
CCN(CCO)Cc1csc2ccc(Br)cc12,-4,4,-28,0.6,1.3,38
SMILES,sEH inhibitor,sEH activator,CYP2C9 inhib,CYP2C19 act,CYP2C9 activ,CYP2C19 inhib
COc1ccc(Cc2nc(C(=O)Nc3ccc(F)cc3)cs2)cc1,-2,0,87*,0.1,0.1,89*
COc1ccc(OC)c2[nH]c(=O)c(CCNC(=O)CC(C)C)cc12,-3,2,-154,0.7,2.5*,32
Cc1cc(NC(=O)C23CCC(C)(c4nc5cc(Cl)c(Cl)cc5nc42)C3(C)C)no1 (stereo unspecified),-2,2,·,·,·,·
O=C(Oc1ccc(C(=S)N2CCOCC2)cc1Br)c1cc(Cl)ccc1Cl,-9,10,-137,1,2.4*,4
COC(=O)CCCC(=O)Nc1ccc(Cl)c(Cl)c1,21,-20,·,·,·,·
O=C1C2CC=CCC2C(=O)N1c1cccc(OS(=O)(=O)c2ccc3ccccc3c2)c1 (stereo unspecified),9,-7,-63,1,1.6,3
Clc1ccccc1-c1nn2c(-c3ccccn3)nnc2s1,·,·,14,0.4,0.9,60*
CC1(C)C(c2ccccc2)=[N+]([O-])CN1O,·,·,-9,1,1.1,-4
CC1=C(C(=O)Nc2ccccc2)C2(CCCCC2)C(C#N)=C(SCC(N)=O)N1,-10,8,46,0.5,0.5,47
COc1ccccc1NC(=O)c1cccc(S(=O)(=O)N2CCOCC2)c1,-2,2,0,1,1,3
CC1=C(C(=O)Nc2cccc(C)n2)C(c2ccc3c(c2)OCO3)C2=C(CC(c3ccco3)CC2=O)N1 (stereo unspecified),11,-6,94*,0.1,0.1,86*
CCOc1ccc(NC(=O)Cn2nnc(C(=O)NCc3ccco3)c2N)cc1,8,-7,7,1,0.9,0
Cc1cc(C)c(C#N)c(OCC(=O)c2ccccc2)n1,·,·,22,0.7,0.8,34
O=C(Nc1ccccc1C(F)(F)F)c1cccnc1,2,-1,-10,1,1.1,2
CCOc1ncccc1C(=O)OCC(=O)c1ccc(Cl)s1,-14,12,10,0.5,0.9,55*
Cc1ccc(S(=O)(=O)CCc2nc3ccccc3n2CCC#N)cc1,10,-5,-2,0.5,1,51*
COc1ccc(OCC(=O)NCc2cccnc2)cc1,-5,11,30,0.4,0.7,58*
CCOC(=O)C1CCCN(C(=O)Cn2cccc2C(=O)c2ccccc2)C1 (stereo unspecified),-16,14,22,0.8,0.8,25
CSc1ccc(S(=O)(=O)NCc2ccccc2)cc1,2,1,-13,0.3,1.1,67*
COc1ccc(CN2CCc3ccccc3C2)c(OC)c1OC,-8,2,3,0.4,1,61*
Cc1ccnc(NS(=O)(=O)c2ccc(Oc3ccccc3)cc2)c1,-1,1,46,0.3,0.5,67*
CCOc1ccc2nc(NC(NC(C)=O)(C(=O)OC)C(F)(F)F)sc2c1 (stereo unspecified),·,·,6,0.4,0.9,58*
Clc1ccccc1-c1nnc2sc(C3COc4ccccc4O3)nn12 (stereo unspecified),-6,8,87*,0.1,0.1,86*
CCOC(=O)c1cn(CC(=O)Nc2cccc(Cl)c2C)nn1,3,-3,32,0.9,0.7,13
COC(=O)c1[nH]c2ccc(Cl)cc2c1NC(=O)CCN1CCN(C2CCCCC2)CC1,-8,9,9,0.4,0.9,55*
COc1ccc(NCC(=O)Nc2ccc(Cl)cc2C)c(OC)c1,7,-4,99*,0.1,0,93*
O=C(CCCOc1ccc(Cl)cc1Cl)N1CCN(c2ccccn2)CC1,·,·,43,0.2,0.6,76*

# Assay outcomes as filed in PubChem BioAssay.
